# From PubChem BioAssay
# Several values for one entry are separate records, joined by “and”; a condition that tells them apart may be missing. Identical values can stand only once. Activity calls are given as the source filed them.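 How the source made its calls, unless noted: active means mean z-score across replicates of 1.96 or higher in either the MELAS or the Rieske mutant cell line; inactive means the rest.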
# Key:
# [1] = compounds altering viability of human ES cells (AID 493140; call rule not given here;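 further: cells exposed to compounds for four days before counting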); conditions: human embryonic stem cell survival screen; stronger effect = higher value
# [2] = stimulators of insulin release from INS-1E, primary screen, cell-based, 5 mM glucose, NPC library (AID 1117329;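 active means compound raises insulin release from rat beta cells at 5 mM glucose, no numeric limit stated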); conditions: rat INS-1E insulin secretion, at 10 µM, stronger effect = higher value
# [3] = growth inhibition of GSK3B-pretreated HCT116 cells – cell-based, CellTiter-Glo, 0.2 to 20 µM (AID 1117336;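 active means compounds lowering colon cancer cell viability after pretreatment blocking the GSK3B kinase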); conditions: HCT116 viability after GSK3B inhibitor, at 20 µM, stronger effect = higher value
# [4] = inhibition of endothelial tube formation, primary screen, imaging, VEGF stimulated, CD31 staining, tube area, NPC library (AID 1117340;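 active means compound that reduces growth-factor-driven endothelial tube area in a mixed cell culture, no cutoff stated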); conditions: VEGF-stimulated ADSC/ECFC co-culture, at 10 µM, stronger effect = higher value
# [5] = GLP1 release stimulators, primary, NCI-H716, NPC library (AID 1117341;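 active means compound raises GLP1 secretion from the human gut endocrine cells, with no numeric limit stated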); conditions: NCI-H716 cells, at 10 µM, stronger effect = higher value
# [6] = HCT116 colon cancer cell growth inhibition, primary screen, CellTiter-Glo luminescence, NPC library (AID 1117342;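 active means compounds that lower survival of HCT116 colon cancer cells in the luminescence readout, no numeric limit stated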); conditions: at 20 µM (top of the series)
# [7] = reduced SW480 viability measured with CellTiter-Glo, NPC library, primary (AID 1117343;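 active means compounds that lower viability of the colon cancer cells in the luminescence readout, with no numeric limit stated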); conditions: CellTiter-Glo luminescence; at 20 µM (top of the series) unless noted
# [8] = NPC library primary testing for decreased DLD-1 cell viability via CellTiter-Glo (AID 1117346;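 active means compounds that lower survival of DLD-1 colon cancer cells in the luminescence readout, no cutoff given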); conditions: DLD-1 viability, CellTiter-Glo luminescence; at 20 µM (top of the series)
# [9] = modulation of C. elegans fzo-1 (AID 1259413; call rule not given here;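 further: fzo-1 mutant C. elegans worms in liquid wells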); conditions: C. elegans fzo-1 modulator screen, mean read-out; stronger effect = higher value
# [10] = EMT-state selective cytotoxicity in co-culture – imaging, PC-3E GFP, TEM4-18 mCherry, primary screen (AID 1345086;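 active means compounds killing one labelled cell type while sparing the other, by normalised counts and ratio limits, not self-fluorescent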;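 on all read-outs here: cells exposed to compound for 72 h before imaging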;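 on red/green cell ratio (normalised): normalised mesenchymal count divided by normalised epithelial count so high means epithelial killing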); conditions: PC-3E GFP / TEM4-18 mCherry co-culture, imaging cell counts, at 1 µM; for red/green cell ratio (normalised): actives lie on both sides, counts scaled to control wells, 1 = unselective
# [11] = MELAS cybrid and Rieske KO viability enhancers – cell-based, MELAS cybrids, Rieske KO mouse fibroblasts, CellTiter-Glo, primary screen (AID 1508586); conditions: low glucose;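 further: z relative to plate mean and SD of compound and empty wells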
# [12] = target: NAD(+) hydrolase SARM1 (Homo sapiens) (UniProt Q6SZW1); assay: blocking NAD cleavage by SARM1 SAM-TIR – cell lysate, NAD-Glo luminescence (AID 1508614;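 active means compound whose remaining NAD level is above about 45 nM, limit read from the data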); conditions: SAM-TIR HEK293T lysate NADase, at 1 µM, stronger effect = higher value
# Sequence of NAD(+) hydrolase SARM1 (Homo sapiens) (Q6SZW1 whole entry, looked up, the tested form may be a part): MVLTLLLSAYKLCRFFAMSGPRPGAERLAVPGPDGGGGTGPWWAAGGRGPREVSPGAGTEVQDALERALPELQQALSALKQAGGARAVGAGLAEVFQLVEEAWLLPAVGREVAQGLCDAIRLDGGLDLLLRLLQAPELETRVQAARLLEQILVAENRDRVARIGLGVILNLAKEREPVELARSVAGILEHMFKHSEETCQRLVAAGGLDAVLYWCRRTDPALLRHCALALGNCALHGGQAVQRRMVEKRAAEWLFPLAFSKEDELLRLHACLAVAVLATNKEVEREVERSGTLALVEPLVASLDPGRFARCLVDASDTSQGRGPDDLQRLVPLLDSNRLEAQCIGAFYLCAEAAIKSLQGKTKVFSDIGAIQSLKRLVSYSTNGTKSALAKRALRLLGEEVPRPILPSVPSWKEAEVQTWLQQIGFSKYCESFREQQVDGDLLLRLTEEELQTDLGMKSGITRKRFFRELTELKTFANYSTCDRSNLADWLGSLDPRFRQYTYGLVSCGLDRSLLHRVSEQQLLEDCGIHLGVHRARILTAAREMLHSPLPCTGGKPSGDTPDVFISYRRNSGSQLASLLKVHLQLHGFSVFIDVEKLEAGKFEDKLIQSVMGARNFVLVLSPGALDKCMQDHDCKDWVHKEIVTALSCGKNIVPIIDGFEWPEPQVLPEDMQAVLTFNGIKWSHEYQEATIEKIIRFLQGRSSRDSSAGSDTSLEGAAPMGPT
# [13] = target: Mitogen-activated protein kinase 7 (Homo sapiens) (UniProt Q13164); assay: Gal4-ERK5 driven luciferase induction – cell-based, HTS, primary screen (AID 1508626;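 active means luciferase signal above three times the same-plate solvent-only control wells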;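 further: luciferase driven by Gal4-ERK5 fusion binding five Gal4 sites before minimal TATA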); conditions: HeLa Gal4-ERK5 transactivation, 18 h, at 5 µM, stronger effect = higher value
# Sequence of Mitogen-activated protein kinase 7 (Homo sapiens) (Q13164 whole entry, looked up, the tested form may be a part): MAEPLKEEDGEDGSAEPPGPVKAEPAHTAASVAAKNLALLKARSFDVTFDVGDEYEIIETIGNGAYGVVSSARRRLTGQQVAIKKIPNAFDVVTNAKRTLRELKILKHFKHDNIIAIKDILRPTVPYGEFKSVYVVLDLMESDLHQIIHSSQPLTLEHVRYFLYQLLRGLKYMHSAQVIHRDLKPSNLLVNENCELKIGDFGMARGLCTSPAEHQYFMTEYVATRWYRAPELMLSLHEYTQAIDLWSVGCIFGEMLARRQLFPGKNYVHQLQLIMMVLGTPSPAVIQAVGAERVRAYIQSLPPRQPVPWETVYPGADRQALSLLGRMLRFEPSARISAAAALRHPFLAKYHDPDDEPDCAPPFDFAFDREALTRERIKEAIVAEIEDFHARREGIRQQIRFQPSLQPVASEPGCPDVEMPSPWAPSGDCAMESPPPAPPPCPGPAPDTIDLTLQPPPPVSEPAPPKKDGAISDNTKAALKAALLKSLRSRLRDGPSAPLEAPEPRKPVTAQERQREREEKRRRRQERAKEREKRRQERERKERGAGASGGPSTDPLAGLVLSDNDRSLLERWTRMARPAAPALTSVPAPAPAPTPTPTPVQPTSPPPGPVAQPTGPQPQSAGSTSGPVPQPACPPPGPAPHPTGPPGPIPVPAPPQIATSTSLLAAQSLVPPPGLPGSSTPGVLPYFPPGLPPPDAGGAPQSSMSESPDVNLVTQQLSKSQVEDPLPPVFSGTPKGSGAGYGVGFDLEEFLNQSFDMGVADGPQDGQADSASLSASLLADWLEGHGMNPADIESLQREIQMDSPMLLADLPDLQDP
# [14] = galactose survival enhancers in mitochondrial complex I cybrids – cell-based, galactose medium, ATP luminescence, primary screen (AID 1645843;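 active means z-score of at least 1.8 in each of two replicates, scored against plate mean and spread of sample wells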;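 further: positive z means more ATP and so rescue of galactose-driven cybrid death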); conditions: complex I mutant cybrid cells, 72 h, stronger effect = higher value
# [15] = target: 6-phosphogluconate dehydrogenase, decarboxylating (Homo sapiens) (UniProt P52209); assay: inhibition of human phosphogluconate dehydrogenase – biochemical, recombinant enzyme, NADPH absorbance, primary screen (AID 1159550;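 active means at least 20% inhibition of 6-phosphogluconate dehydrogenase activity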); conditions: recombinant 6PGD, NADPH absorbance 341 nm; at 10 µM; stronger effect = higher value
# Sequence of 6-phosphogluconate dehydrogenase, decarboxylating (Homo sapiens) (P52209 whole entry, looked up): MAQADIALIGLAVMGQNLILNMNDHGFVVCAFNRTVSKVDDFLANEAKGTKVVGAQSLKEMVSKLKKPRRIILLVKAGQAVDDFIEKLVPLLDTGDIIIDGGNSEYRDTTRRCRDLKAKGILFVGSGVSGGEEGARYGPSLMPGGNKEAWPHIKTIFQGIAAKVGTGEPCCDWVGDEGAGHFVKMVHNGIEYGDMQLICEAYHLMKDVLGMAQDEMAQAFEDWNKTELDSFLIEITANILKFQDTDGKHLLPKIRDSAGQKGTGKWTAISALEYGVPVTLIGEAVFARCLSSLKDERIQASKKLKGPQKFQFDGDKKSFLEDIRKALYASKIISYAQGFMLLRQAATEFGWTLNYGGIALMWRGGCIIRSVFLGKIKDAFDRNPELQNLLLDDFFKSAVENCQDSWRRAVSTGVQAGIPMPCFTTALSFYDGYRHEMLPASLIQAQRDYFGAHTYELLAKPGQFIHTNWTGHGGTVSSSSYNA
# [16] = viability loss with induced miR-34 in A549 – imaging, A549 dox-inducible miR-34, nuclei and caspase counts, primary screen (AID 1347080;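 active means compounds whose cell count with miR-34 switched on is under 0.7 times the count with it off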); conditions: A549 miR-34 inducible, Hoechst nuclei count, 48 h
# [17] = P. berghei load reduction in hepatocytes – cell-based, HepG2, luciferase luminescence, HepG2 viability, primary screen (AID 624349; in the data active means parasite load remaining mostly below about 12%, no sharp cut-off; inactive means mostly above about 10%;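 further: 100% = mean of DMSO negative control wells on the same plate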); conditions: P. berghei liver stage in HepG2, luciferase luminescence, concentration not given here; parasite load remaining: stronger effect = lower value; viability: measured here: HepG2 viability without parasites
# [18] = blockers of cellular phospholipid synthesis – cell-based, LOPAC library, screen 4, primary screen (AID 1347384; call rule not given here); conditions: animal cells, phospholipid biosynthesis inhibition screen; at 10 µM
# [19] = measured here: epithelial PC-3E GFP cell survival
# [20] = measured here: mesenchymal TEM4-18 mCherry cell survival
# [21] = MELAS cybrid survival, CellTiter-Glo 48 h, stronger effect = higher value
# [22] = Rieske KO mouse fibroblast survival, CellTiter-Glo 72 h
# [23] = stronger effect = lower value, cell number ratio, induced over uninduced
# [24] = measured here: relative caspase fold change +Dox/-Dox
# [25] = measured here: total cells with miR-34 induction, stronger effect = lower value
# [26] = measured here: total cells without miR-34 induction
structure (smiles),measurement,setting,value
Clc1ccccc1CN1CCc2sccc2C1,survival,[1],17.8 (inactive)
same,insulin secretion stimulation,[2],-2.1% (inactive)
same,viability decrease,[3],13.8% (inactive)
same,tube area decrease,[4],5.4% (inactive)
same,GLP1 secretion stimulation,[5],-2.6% (inactive)
same,inhibition of viability,[6],3.9% (inactive)
same,viability decrease (inhibition),[7],70.5% (active)
same,viability decrease (inhibition),[8],32.4% (inactive)
same,mean signal,[9],271 (inactive)
same,red/green cell ratio (normalised),[10],0.9 (inactive)
same,normalised cell number,[10]; [19],1.03
same,normalised cell number,[10]; [20],0.94
same,z-score,[11]; [21],0.708 (inactive) and -0.623 (inactive)
same,z-score,[11]; [22],0.315 and 0.0692
same,remaining NAD,[12],10 nM (inactive)
same,luciferase signal,[13],52 AU (inactive)
same,z-score,[14],-1.11 (inactive) and 0.17 (inactive)
COc1ccc(C(C)C(=O)c2ccc(O)cc2O)cc1 (stereo unspecified),inhibition,[15],10.6% (inactive)
O=C(O)c1cn(C2CC2)c2cc(N3CCNCC3)c(F)cc2c1=O,survival,[1],20.5 (inactive)
same,insulin secretion stimulation,[2],-0.6% (inactive)
same,viability decrease,[3],-4.5% (inactive)
same,tube area decrease,[4],-29.4% (inactive)
same,GLP1 secretion stimulation,[5],1.9% (inactive)
same,inhibition of viability,[6],8.6% (inactive)
same,viability decrease (inhibition),[7],12.3% (inactive)
same,viability decrease (inhibition),[8],-5% (inactive)
same,inhibition,[15],-0.391% (inactive)
same,red/green cell ratio (normalised),[10],1.14 (inactive) and 1.04 (inactive)
same,normalised cell number,[10]; [19],1.04 and 1.24
same,normalised cell number,[10]; [20],1.18 and 1.28
same,fold change,[16]; [23],0.89 (inactive) and 0.772 (inactive) and 0.838 (inactive)
same,fold change,[16]; [24],1.27 and 3.9 and 0.85
same,cell count,[16]; [25],9200 and 10000 and 9070
same,cell count,[16]; [26],10300 and 13000 and 10800
same,z-score,[11]; [21],-0.333 (inactive) and -0.308 (inactive)
same,z-score,[11]; [22],-3.38 and -1.41
same,remaining NAD,[12],10 nM (inactive)
same,luciferase signal,[13],76 AU (inactive)
same,z-score,[14],0.01 (inactive)
CC(C)=CCc1c(O)cc(C)oc1=O,inhibition,[15],-5.39% (inactive)
O=C(O[C@@H]1Cc2c(O)cc(O)cc2O[C@@H]1c1cc(O)c(O)c(O)c1-c1c([C@H]2Oc3cc(O)cc(O)c3C[C@H]2O)cc(O)c(O)c1O)c1cc(O)c(O)c(O)c1,inhibition,[15],1.5% (inactive)
COc1ccc(-c2nc3ccc(C4=NNC(=O)CC4C)cc3[nH]2)cc1 (stereo unspecified),insulin secretion stimulation,[2],2.8% (inactive)
same,viability decrease,[3],18.3% (inactive)
same,tube area decrease,[4],80.8% (active)
same,GLP1 secretion stimulation,[5],6.8% (inactive)
same,inhibition of viability,[6],61.7% (active)
same,viability decrease (inhibition),[7],43% (inactive)
same,viability decrease (inhibition),[8],52.3% (active)
same,fold change,[16]; [23],0.906 (inactive)
same,fold change,[16]; [24],1.1
same,cell count,[16]; [25],5650
same,cell count,[16]; [26],6230
same,z-score,[11]; [21],1.76 (inactive)
same,z-score,[11]; [22],0.199
O=S(=O)(c1cccc2cnccc12)N1CCCNCC1,survival,[1],467 (active)
same,parasite load remaining,[17],62.2% (inactive) and 44.5% (inactive)
same,viability,[17],103% and 67.7%
same,insulin secretion stimulation,[2],4.95% (inactive)
same,viability decrease,[3],18.1% (inactive)
same,tube area decrease,[4],-19.8% (inactive)
same,GLP1 secretion stimulation,[5],-2.6% (inactive)
same,inhibition of viability,[6],24.3% (inactive)
same,viability decrease (inhibition),[7],-4.3% (inactive)
same,viability decrease (inhibition),[8],15.4% (inactive)
same,red/green cell ratio (normalised),[10],1.1 (inactive)
same,normalised cell number,[10]; [19],0.86
same,normalised cell number,[10]; [20],0.95
same,z-score,[11]; [21],-0.155 (inactive) and -0.944 (inactive)
same,z-score,[11]; [22],-1.52 and 0.0333
same,remaining NAD,[12],10 nM (inactive)
same,z-score,[14],-0.745 (inactive) and -1.1 (inactive)
COc1ccc(C2COc3c(ccc(O)c3OC)C2)c(OC)c1O (stereo unspecified),inhibition,[15],-5.05% (inactive)
CC(C)[C@@H](C)/C=C/[C@@H](C)[C@H]1CC[C@H]2C3=CCC4CC(=O)CC[C@]4(C)[C@H]3CC[C@]12C (stereo partly specified),inhibition,[15],2.32% (inactive)
CS(=O)(=O)c1ccc([C@@H](O)[C@@H](CF)NC(=O)C(Cl)Cl)cc1,survival,[1],1.92 (inactive)
same,parasite load remaining,[17],110% (inactive) and 27.9% (inactive)
same,viability,[17],101% and 68.5%
same,insulin secretion stimulation,[2],1.8% (inactive)
same,viability decrease,[3],-7.1% (inactive)
same,tube area decrease,[4],10.2% (inactive)
same,GLP1 secretion stimulation,[5],0.9% (inactive)
same,inhibition of viability,[6],14.2% (inactive)
same,viability decrease (inhibition),[7],17.1% (inactive)
same,viability decrease (inhibition),[8],13.6% (inactive)
same,fold change,[16]; [23],0.925 (inactive) and 0.937 (inactive)
same,fold change,[16]; [24],0.927 and 1.15
same,cell count,[16]; [25],8300 and 9020
same,cell count,[16]; [26],8980 and 9620
same,z-score,[11]; [21],-0.214 (inactive) and 0.287 (inactive)
same,z-score,[11]; [22],-1.14 and -0.231
same,remaining NAD,[12],10 nM (inactive)
same,luciferase signal,[13],136 AU (inactive)
same,z-score,[14],-1.65 (inactive)
CN(C)C(=N)N=C(N)N,survival,[1],14 (inactive)
same,insulin secretion stimulation,[2],-2.3% (inactive)
same,viability decrease,[3],-7% (inactive)
same,tube area decrease,[4],-11.5% (inactive)
same,GLP1 secretion stimulation,[5],3.1% (inactive)
same,inhibition of viability,[6],-25.7% (inactive)
same,viability decrease (inhibition),[7],17% (inactive)
same,viability decrease (inhibition),[8],-1.55% (inactive)
same,inhibition,[15],10.4% (inactive)
same,red/green cell ratio (normalised),[10],0.72 (inactive)
same,normalised cell number,[10]; [19],1.31
same,normalised cell number,[10]; [20],0.95
same,fold change,[16]; [23],0.831 (inactive) and 0.956 (inactive) and 0.958 (inactive)
same,fold change,[16]; [24],1.13 and 2.95 and 0.938
same,cell count,[16]; [25],7440 and 12900 and 10500
same,cell count,[16]; [26],8950 and 13500 and 10900
same,z-score,[11]; [21],-0.356 (inactive) and 0.193 (inactive)
same,z-score,[11]; [22],0.0508 and -0.797
same,remaining NAD,[12],10 nM (inactive)
same,luciferase signal,[13],508 AU (active)
same,z-score,[14],0.78 (inactive)
CC(C)(C(=O)O)c1ccc(C(O)CCCN2CCC(C(O)(c3ccccc3)c3ccccc3)CC2)cc1 (stereo unspecified),parasite load remaining,[17],72.9% (inactive) and 85.2% (inactive) and 65.9% (inactive)
same,viability,[17],89.9% and 71.9% and 128%
same,insulin secretion stimulation,[2],2.1% (inactive)
same,viability decrease,[3],1.3% (inactive)
same,tube area decrease,[4],-20.5% (inactive)
same,GLP1 secretion stimulation,[5],-2.2% (inactive)
same,inhibition of viability,[6],-3.77% (inactive)
same,viability decrease (inhibition),[7],33.1% (inactive)
same,viability decrease (inhibition),[8],-0.4% (inactive)
same,mean signal,[9],241 (inactive)
same,red/green cell ratio (normalised),[10],1.14 (inactive)
same,normalised cell number,[10]; [19],0.92
same,normalised cell number,[10]; [20],1.05
same,outcome,[18],inactive
same,z-score,[11]; [21],-0.235 (inactive) and -0.763 (inactive)
same,z-score,[11]; [22],-0.15 and -0.362
same,remaining NAD,[12],10 nM (inactive)
same,luciferase signal,[13],40 AU (inactive)
same,z-score,[14],0.205 (inactive) and 1.1 (inactive) and -0.085 (inactive)
C[C@@H](O[C@H]1OCCN(Cc2n[nH]c(=O)[nH]2)[C@H]1c1ccc(F)cc1)c1cc(C(F)(F)F)cc(C(F)(F)F)c1,parasite load remaining,[17],26.3% (inactive)
same,viability,[17],67.5%
same,insulin secretion stimulation,[2],1.6% (inactive)
same,viability decrease,[3],99% (active)
same,tube area decrease,[4],108% (active)
same,GLP1 secretion stimulation,[5],-2.9% (inactive)
same,inhibition of viability,[6],97.5% (active)
same,viability decrease (inhibition),[7],102% (active)
same,viability decrease (inhibition),[8],100% (active)
same,fold change,[16]; [23],0.959 (inactive)
same,fold change,[16]; [24],1.18
same,cell count,[16]; [25],9050
same,cell count,[16]; [26],9430
same,z-score,[11]; [21],0.822 and 0.307 (inactive)
same,z-score,[11]; [22],2.09 and 0.201
same,z-score,[14],-0.16 (inactive)
Nc1nc2[nH]c(=O)c(=O)[nH]c2c(=O)[nH]1,inhibition,[15],13.8% (inactive)
C=C1C(C2(C)C(OC(C)=O)CC(=O)OC(C)(COC(C)=O)C2CC(=O)OC)C(OC=O)C(OC(=O)C(O)C(C)CC)C2(C)C(c3ccoc3)CC(=O)C12O (stereo unspecified),inhibition,[15],7.27% (inactive)
CC[C@@H](/C=C/[C@@H](C)[C@H]1CC[C@H]2[C@@H]3CC=C4C[C@@H](O)CC[C@]4(C)[C@H]3CC[C@]12C)C(C)C,inhibition,[15],15.3% (inactive)
